Results filed as inconclusive are left out. Calls of active or inactive are those of the source. Calls come from the whole dose curve; as a rule, active = well fitted cell-killing curve with a large enough effect; inconclusive = small, poorly fitted or top-dose-only effect, or effect the other way; inactive = no such curve, though single readings can be large or run the other way.
Assay: Quantitative High-Throughput drug screen in 47 multiple myeloma cell lines against the NCATS MIPE library collection: OPM2_DSMZ cell viability assay (AID 1919872); note: nearly all actives have a fitted effect of over 30% in size
Settings: OPM2 myeloma viability, CellTiter-Glo ATP luminescence, 48 h; series mostly up to 45.8 µM
Procedure, shortened: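 Relative luminescence from CellTiter-Glo served as the viability signal, referenced to DMSO-treated (100%) and cell-free medium (0%) controls. Treatment lasted 48 hours at 37C with 500 cells per well.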
Potency is the fitted concentration of half-maximal effect.

Row | SMILES | Potency
1 | CC(=O)N[C@H]1[C@@H]([C@H](O)[C@H](O)CO)OC(C(=O)O)=C[C@@H]1N=C(N)N | inactive
2 | COc1cc(C)c(C=CC(C)=CC=CC(C)=CC(=O)O)c(C)c1C | inactive
3 | CCCCCCCCc1ccc(CCC(N)(CO)CO)cc1 | 16600 nM (active)
4 | C[C@H](CCC(=O)O)[C@H]1CCC2C3C[C@H](O)[C@@H]4C[C@H](O)CC[C@]4(C)C3CC[C@@]21C (some centres undefined) | inactive
5 | C[C@H](CCC(=O)O)[C@H]1CC[C@H]2[C@@H]3[C@H](O)C[C@@H]4C[C@H](O)CC[C@]4(C)[C@@H]3CC[C@]12C | inactive
6 | NC[C@H]1O[C@H](O[C@H]2[C@@H](O)[C@@H](O[C@H]3O[C@H](CO)[C@@H](O)[C@H](N)[C@@H]3O)[C@H](N)C[C@@H]2N)[C@H](N)C[C@H]1O | inactive
7 | COc1cc2c(Nc3ccc(Cl)c(Cl)c3F)ncnc2cc1OCC1C[C@@H]2CN(C)C[C@H]2C1 | 20900 nM (active)
8 | COC(=O)[C@H](CCCN=C(N)N)NS(=O)(=O)c1ccc(C)cc1 | inactive
9 | C[N+](C)([O-])CCNc1ccc(NCC[N+](C)(C)[O-])c2c1C(=O)c1c(O)ccc(O)c1C2=O | inactive
10 | CCOC(=O)[C@H](CCc1ccccc1)N[C@@H](C)C(=O)N1[C@@H](C(=O)O)C[C@H]2CCC[C@@H]21 | 26400 nM (active)
11 | Oc1ccc(-c2ccc(-c3cc(Nc4cccc(CNC5CC5)c4)n[nH]3)cc2)c(O)c1 | 4690 nM (active)
12 | C=CCNC1=C2C[C@@H](C)C[C@H](OC)[C@@H](O)[C@@H](C)C=C(C)[C@H](OC(N)=O)[C@@H](OC)C=CC=C(C)C(=O)NC(=CC1=O)C2=O | 2350 nM (active)
13 | CC(C)(O)Cn1c(NC(=O)c2ccc(-c3cn[nH]c3)s2)nc2cc(CN3CCOCC3)ccc21 | 2350 nM (active)
14 | CCCc1nc(C(C)(C)O)c(C(=O)O)n1Cc1ccc(-c2ccccc2-c2nn[nH]n2)cc1 | inactive
15 | COc1cc(OC)cc(-c2ccc3ncc4ccc(=O)n(-c5ccc(N6CCNCC6)c(C(F)(F)F)c5)c4c3c2)c1 | 8330 nM (active)
16 | COc1cc(C)c(Sc2cnc(NC(=O)c3ccc(CNC(C)C(C)(C)C)cc3)s2)cc1C(=O)N1CCN(C(C)=O)CC1 (centres undefined) | 20900 nM (active)
17 | CCNC(=O)Nc1ccc(-c2nc3c(c(N4CCOC[C@H]4C)n2)CCN(C2COC2)C3)cc1 | 1660 nM (active)
18 | CON=C(C(=O)N[C@@H]1C(=O)N2C(C(=O)O)=C(Cn3ccc(=N)n3CCO)CS[C@H]12)c1csc(N)n1 | inactive
19 | COC[C@H](NC(=O)c1cnc(C)s1)C(=O)N[C@@H](COC)C(=O)N[C@@H](Cc1ccccc1)C(=O)[C@@]1(C)CO1 | 235 nM (active)
20 | COc1cccc2c1C(=O)c1c(O)c3c(c(O)c1C2=O)C[C@@](O)(C(=O)CO)C[C@@H]3O[C@H]1C[C@H](N)[C@H](OC2CCCCO2)[C@H](C)O1 (some centres undefined) | 16600 nM (active)
21 | Nc1cccc2c1C(=O)N(C1CCC(=O)NC1=O)C2=O (centres undefined) | 1.2 nM (active)
22 | O=c1ccn([C@@H]2O[C@H](CO)[C@H](O)[C@@H]2F)c(=O)[nH]1 | inactive
23 | Cn1cc(CNCC2CCN(c3ncc(C(=O)NO)cn3)CC2)c2ccccc21 | 41.8 nM (active)
24 | CC(=O)NCC(=O)N1[C@H]2CC[C@H]1c1cc(Nc3ncc(C(F)(F)F)c(NC4CCC4)n3)ccc12 | 1480 nM (active)
25 | CC(C)N(CC[C@H](c1ccccc1)c1cc(CO)ccc1O)C(C)C | inactive

Assay: Quantitative High-Throughput drug screen in 47 multiple myeloma cell lines against the NCATS MIPE library collection: KMS11_JCRBsus cell viability assay (AID 1919873); note: nearly all actives have a fitted effect of over 50% in size
Settings: KMS11 myeloma viability, CellTiter-Glo ATP luminescence, 48 h; series mostly up to 45.8 µM
Procedure, shortened: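 Plated at 500 cells per well, myeloma lines received MIPE 4.0 compounds by pin tool. Following 48 h culture at 37 °C, CellTiter-Glo luminescence gave viability relative to DMSO and media-only controls.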

Row | SMILES | Potency
26 | CCN(CC)Cc1ccc2cc(COC(=O)Nc3ccc(C(=O)NO)cc3)ccc2c1 | 526 nM (active)
27 | COc1ccc2c(c1OC)C(=O)OC2[C@H]1c2c(cc3c(c2OC)OCO3)CCN1C (some centres undefined) | 26.4 nM (active)
28 | COc1cccc2c1C(=O)c1c(O)c3c(c(O)c1C2=O)C[C@@](O)(C(C)=O)C[C@H]3O[C@H]1C[C@H](N)[C@H](O)[C@H](C)O1 | 93.5 nM (active)
29 | CCOC(=O)N1CCN([N+]([O-])=NOc2ccc([N+](=O)[O-])cc2C#N)CC1 | 662 nM (active)
30 | C[C@H]1O[C@H](O[C@H]2[C@H](O)[C@@H](O)[C@@H](O[C@H]3[C@H](O)[C@@H](O)C(O)O[C@H]3CO)O[C@H]2CO)[C@H](O)[C@@H](O)[C@H]1N[C@H]1C=C(CO)[C@@H](O)[C@H](O)[C@@H]1O (some centres undefined) | inactive
31 | COc1ccc(S(=O)(=O)Nc2cccnc2Nc2ccc(O)cc2)cc1 | 41.8 nM (active)
32 | CC(=O)N[C@H]1[C@@H]([C@H](O)[C@H](O)CO)OC(C(=O)O)=C[C@@H]1N=C(N)N | inactive
33 | COc1cc(C)c(C=CC(C)=CC=CC(C)=CC(=O)O)c(C)c1C | inactive
34 | CCCCCCCCc1ccc(CCC(N)(CO)CO)cc1 | 7430 nM (active)
35 | Oc1cc(-c2nc(-c3ccccc3)[nH]c2-c2ccncc2)ccc1Cl | 14800 nM (active)
36 | C[C@H](CCC(=O)O)[C@H]1CC[C@H]2[C@@H]3[C@H](O)C[C@@H]4C[C@H](O)CC[C@]4(C)[C@@H]3CC[C@]12C | inactive
37 | COc1cc2c(Nc3ccc(Cl)c(Cl)c3F)ncnc2cc1OCC1C[C@@H]2CN(C)C[C@H]2C1 | 5900 nM (active)
38 | C[N+](C)([O-])CCNc1ccc(NCC[N+](C)(C)[O-])c2c1C(=O)c1c(O)ccc(O)c1C2=O | inactive
39 | CCOC(=O)[C@H](CCc1ccccc1)N[C@@H](C)C(=O)N1[C@@H](C(=O)O)C[C@H]2CCC[C@@H]21 | 6620 nM (active)
40 | Oc1ccc(-c2ccc(-c3cc(Nc4cccc(CNC5CC5)c4)n[nH]3)cc2)c(O)c1 | 1320 nM (active)
41 | C=CCNC1=C2C[C@@H](C)C[C@H](OC)[C@@H](O)[C@@H](C)C=C(C)[C@H](OC(N)=O)[C@@H](OC)C=CC=C(C)C(=O)NC(=CC1=O)C2=O | 59 nM (active)
42 | CC(C)(O)Cn1c(NC(=O)c2ccc(-c3cn[nH]c3)s2)nc2cc(CN3CCOCC3)ccc21 | 743 nM (active)
43 | CCCc1nc(C(C)(C)O)c(C(=O)O)n1Cc1ccc(-c2ccccc2-c2nn[nH]n2)cc1 | inactive
44 | COc1cc(OC)cc(-c2ccc3ncc4ccc(=O)n(-c5ccc(N6CCNCC6)c(C(F)(F)F)c5)c4c3c2)c1 | 2640 nM (active)
45 | CC1=C(C(=O)Nc2cc3cn[nH]c3cc2F)C(c2ccc(Cl)cc2F)N=C(c2ccnc(Cl)c2)N1 (centres undefined) | 14800 nM (active)
46 | CN(C)CCN1C(=O)c2cccc3cc(N)cc(c23)C1=O | 16600 nM (active)
47 | CCNC(=O)Nc1ccc(-c2nc3c(c(N4CCOC[C@H]4C)n2)CCN(C2COC2)C3)cc1 | 296 nM (active)
48 | CON=C(C(=O)N[C@@H]1C(=O)N2C(C(=O)O)=C(Cn3ccc(=N)n3CCO)CS[C@H]12)c1csc(N)n1 | inactive
49 | COC[C@H](NC(=O)c1cnc(C)s1)C(=O)N[C@@H](COC)C(=O)N[C@@H](Cc1ccccc1)C(=O)[C@@]1(C)CO1 | 18.7 nM (active)
50 | COc1cccc2c1C(=O)c1c(O)c3c(c(O)c1C2=O)C[C@@](O)(C(=O)CO)C[C@@H]3O[C@H]1C[C@H](N)[C@H](OC2CCCCO2)[C@H](C)O1 (some centres undefined) | 2640 nM (active)
51 | O=c1ccn([C@@H]2O[C@H](CO)[C@H](O)[C@@H]2F)c(=O)[nH]1 | inactive
52 | Cn1cc(CNCC2CCN(c3ncc(C(=O)NO)cn3)CC2)c2ccccc21 | 26.4 nM (active)
53 | CC(=O)NCC(=O)N1[C@H]2CC[C@H]1c1cc(Nc3ncc(C(F)(F)F)c(NC4CCC4)n3)ccc12 | 66.2 nM (active)
54 | CC(C)N(CC[C@H](c1ccccc1)c1cc(CO)ccc1O)C(C)C | inactive
